# Screening data (PubChem)
# Compounds with a hit are over-represented: about 4.8% of the library has one in this group of screens.
# ssDAF12 agonist – S. stercoralis DAF-12 nuclear receptor activators, primary screen, cell-based, luminescence, HEK293, GRIP1 co-expression, lit1-tk-luc. Nuclear hormone receptor DAF-12 (Strongyloides stercoralis). HEK293 ssDAF-12/GRIP1 lit1-tk-luc reporter; % of 3 µM dafachronic acid response. activation, % at 6.8 µM. 370,000 compounds, 1% hits;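 active means activation above the mean over all tested compounds plus 3 SD, cut at about 0.9% in these data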;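 further: 0% = DMSO-only wells and 100% = 3 µM delta7-dafachronic acid wells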
# SMARCA2 activ – SMARCA2 (BRM) function activators, primary screen, cell-based, luminescence, high throughput | 370,000 compounds, 1% hits | activation, % at 9.1 µM | MG213 cells, MMTV-luciferase reporter, dexamethasone, overnight | AID 652017, 2013; in the data active means activation above about 7.8%;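 further: 0% = vehicle wells and 100% = reference activator wells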
# hcDAF-12 act – H. contortus DAF-12 nuclear receptor activators, primary screen, cell-based, luminescence, HEK293, lit1-tk-luc reporter; 370,000 compounds, 1.4% hits; activation, % at 6.8 µM; HEK293 hcDAF-12 lit1-tk-luc reporter; 0% DMSO, 100% Δ7-dafachronic acid;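 active means activation above the mean of all tested compounds plus 3 SD, cut at about 5.5% in these data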;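 further: 100% = response to 3 µM Δ7-dafachronic acid high control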
# DAX1 inh-1 – DAX1 (NR0B1) inhibitors on StAR promoter, primary screen, cell-based, luminescence, SF-1 (NR5A1), full-length DAX-1. 370,000 compounds, 1.1% hits. HEK293T StAR-luciferase reporter, SF-1/DAX-1 repression relief. inhibition, % at 6.8 µM;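 active means inhibition above the mean over all tested compounds plus 3 SD, cut at about 3.6% in these data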;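 further: 0% = DAX-1 cells with DMSO and 100% = cells lacking DAX-1 with DMSO; higher inhibition means more luminescence from relief of DAX-1 repression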
# hgDAF12 agonist – H. glycines DAF-12 receptor agonists, primary screen, cell-based, luminescence, HEK293, GAL4 fusion, UAS-luciferase. HEK293 GAL4-hgDAF12 UAS-luciferase reporter, agonist luminescence; normalized to butyrate control. activation, % at 6.8 µM. 370,000 compounds, 1.8% hits;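 active means activation above a cutoff set at the mean of all screened compounds plus 3 SD, cut at about 10% in these data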;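 further: 0% = DMSO wells and 100% = sodium butyrate wells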
# DAX1 inh-2 – DAX1 (NR0B1) inhibitors, primary screen, cell-based, HEK293, Gal4-DAX1, luciferase luminescence. AID 504766, 2011. inhibition, % at 6.75 µM. Nuclear receptor subfamily 0 group B member 1 (Homo sapiens), P51843. HEK293 Gal4-DAX1 luciferase reporter. 340,000 compounds, 0.99% hits;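 active means inhibition above the mean over all tested compounds plus 3 SD, cut at about 4.2% in these data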;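 further: 0% = DAX1-transfected cells with DMSO and 100% = empty-vector control cells with DMSO; inhibition shows as a rise in luminescence from relieved DAX1 repression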
# Target sequence (P51843 207-470 limits assumed): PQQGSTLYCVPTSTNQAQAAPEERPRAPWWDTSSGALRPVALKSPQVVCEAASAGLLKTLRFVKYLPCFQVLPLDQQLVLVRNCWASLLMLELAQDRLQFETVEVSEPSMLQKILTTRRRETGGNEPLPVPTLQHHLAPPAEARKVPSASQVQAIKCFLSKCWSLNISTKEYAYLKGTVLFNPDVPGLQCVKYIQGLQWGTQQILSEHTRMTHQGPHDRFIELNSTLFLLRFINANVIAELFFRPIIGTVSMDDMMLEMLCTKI
# An asterisk follows results filed as active; · = not tested or not shown.
SMILES,ssDAF12 agonist,SMARCA2 activ,hcDAF-12 act,DAX1 inh-1,hgDAF12 agonist,DAX1 inh-2
Cc1cc(C)nc(N(C#N)C(C)C(=O)N(C)C)n1 (stereo not drawn),-1,-3,-1,0,0,0
COc1cc2c(=O)n(CCC(=O)NCC3CCCO3)c(=O)n(CC(=O)c3ccc(Cl)cc3)c2cc1OC (stereo not drawn),-2,3,0,0,-1,5.3*
CCOC(=O)/C(C#N)=C\C1=C(N2CCCC2)CC(C)(C)OC1,-1,-2,-1,-1,-2,-1
COc1ccccc1CNC(=O)C(=O)NCC1CCCN1S(=O)(=O)c1cc(C)ccc1C (stereo not drawn),-1,-1,-2,0,-1,0
c1ccc(OCc2nnc3sc(-c4cccs4)nn23)cc1,-1,-3,-3,0,0,1
COc1ccccc1CNCC(=O)Nc1ccc(N2CCOCC2)cc1,-1,-4,-1,-1,2,1
O=C(NC1CCCCC1)C1c2ccccc2OCC(=O)N1C1CC1 (stereo not drawn),-1,-5,-1,0,1,·
CCOC(=O)N1CCN(C(=O)C[C@@H]2C[C@@]3(C(=O)OCC)CCC=C3N(Cc3cccc4ccccc34)C2=O)CC1,0,-1,-1,-1,4,·
Cc1ccc(C(=O)N/N=C/c2cccnc2)cc1Cl,1.7*,3,-1,1,-1,-1
C/C(=N/NC(=O)c1ccc(Br)o1)c1cccs1,0,2,1,3.7*,7,1
Cc1ccc(Nc2nc(CSc3nnnn3-c3ccccc3)cs2)cc1,-1,-3,-2,-1,-2,-2
CCOC(=O)c1sc(NC(=O)c2ccc(=O)[nH]c2)nc1C,0,-1,1,0,0,6.1*
Clc1cccc(OCc2nc(-c3ccncc3)no2)c1,-1,2,1,0,3,1
O=C(c1cccc(OC2CCN(Cc3ccc(F)cc3Cl)CC2)c1)N1CCCC1,-1,-2,-2,-2,-2,0
CC(C(=O)Nc1sc2c(c1C#N)CCCCC2)N1C(=O)c2ccccc2C1=O (stereo not drawn),1.1*,-2,4,0,3,2
Clc1ccc(Cn2ccc3ccccc32)cn1,-1,-1,1,0,-1,6.0*
O=C(CNC(=O)C12CC3CC(CC(C3)C1)C2)N/N=C\c1ccccn1,-1,-1,0,0,-2,0
COc1cccc(/C=N/n2c(=O)[nH]c3ccccc32)c1OC,-1,5,0,1,2,4.9*
CC1=CC(c2ccccc2)n2nnnc2N1 (stereo not drawn),0,-3,-1,0,3,11*
CC(=O)Nc1ccc(/C=N/OCC(=O)Nc2ccc(C)cc2)cc1,0,3,2,0,12*,1
COc1cccc(C(=O)NN=C2CCCC2)c1,1,2,3,4.5*,11*,2
COC(=O)c1ccc(NC(=O)CSc2ccccn2)cc1,-2,6,1,1,1,-2
O=C1CCc2cc(S(=O)(=O)N3CCC(C(=O)NCCC4=CCCCC4)CC3)ccc2N1,-1,-2,1,0,1,6.2*
O=C(O)c1ccccc1C(=O)Nc1ccc(Oc2cccc(C(F)(F)F)c2)nc1,0,0,6.2*,0,-2,1
COc1ccc(-c2nc3c4ccccc4ccn3c2Cc2cccc(Cl)c2)cc1OC,1.1*,0,5,-1,4,·
SMILES,ssDAF12 agonist,SMARCA2 activ,hcDAF-12 act,DAX1 inh-1,hgDAF12 agonist,DAX1 inh-2
Cc1c(C)[n+](=O)c2c(n1[O-])C(Br)CCC2Br (stereo not drawn),-1,0,0,0,0,2
CCOc1ccc2nc(N3C(=O)C(O)=C(C(=O)c4ccco4)C3c3ccco3)sc2c1 (stereo not drawn),0,7.9*,3,2,6,0
COc1cccc(NC(=O)Nc2cc(C)ccc2F)c1,-1,2,0,1,6,0
COC(=O)/C=C/c1sc2nc(C)cc(C)c2c1N=CN(C)C,0,4,5.6*,-1,7,·
COc1ccc(Cl)cc1NC(=O)COC(=O)Cc1cc(OC)c(OC)c(OC)c1,2.8*,-2,0,-1,0,-1
C/C(=N\OC(=O)Nc1ccccc1)c1ccc(C)cc1,-1,6,1,1,4,5.9*
COc1ccc(CNC(=O)[C@H](C)NC(=O)C2CCN(C(=O)[C@H](CCSC)NC(=O)OC(C)(C)C)CC2)cc1,-2,1,-1,1,-2,6.2*
COc1ccc(N=Nc2c(N)nn(C)c2N)cc1,1.2*,6,1,3,10,4
CC(O)(c1ccccc1)c1nc(-c2cccc(C(=O)O)c2)cs1 (stereo not drawn),0,-2,3,3,11*,·
CSc1ccc(CN2CCC(N3CCC(C(=O)NC4CC4)CC3)CC2)cc1,-1,-1,-2,-1,-4,1
CCCC(=O)N/C(N)=N/c1nc2ccccc2o1,0,4,5,1,10,2
Cc1ccc(C)c(S(=O)(=O)N2CCCOC2CNC(=O)C(=O)NCc2ccccc2)c1 (stereo not drawn),-1,0,-2,0,2,0
O=C(Nc1ccc(C(=O)O)cc1)/C(=C\C=C\c1ccccc1)NC(=O)c1ccccc1Cl,-1,2,1,4.3*,4,0
Fc1cccc(Cc2c(-c3ccccc3)nc3c4ccccc4ccn23)c1,1.4*,2,4,1,5,·
COCCOc1ccc(C(F)(F)F)cc1NC(=O)CN1C(=O)NC(C)(c2ccc3c(c2)OCO3)C1=O (stereo not drawn),-1,-3,-2,-1,-4,7.6*
Nc1ccc2nc(SCC(=O)c3ccccc3)sc2c1,1.3*,3,2,-1,4,-1
CC1CCC(NC(=O)C2CCN(C(=O)Nc3ccccc3)CC2)CC1 (stereo not drawn),-1,-4,0,-1,1,0
